From PubChem
The list is not random: actives were taken first. Their share in the collection is about 19%.
TDP1 cell noCPT – qHTS for Inhibitors of human tyrosyl-DNA phosphodiesterase 1 (TDP1): qHTS in cells in absence of CPT. DT40 Tdp1-/- hTDP1 cells, no CPT, ATP luminescence, 48 h. Potency, µM (doses to about 46.2 µM), inactives show at the top dose activity change, negative = growth inhibition, usual class: inhibitors. hit rate 15% among 420,000; also: nearly all actives have a fitted effect of over 55% in size
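Readout: luminescence from CellTiter-Glo after 30 min in the dark at RT. Cells: DT40 Tdp1-/- with stable hTDP1, 400/well. Exposure: compounds alone, ≥48 hr, 37 °C.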
TDP1 cell CPT – growth inhibition of DT40 Tdp1-/-;hTDP1 cells with camptothecin (screen for TDP1 inhibitors); Potency, µM (titrated, usually from 46.2 µM), for the others: top-dose activity change, negative = growth inhibition, most hits filed as inhibitors; AID 686979; chicken DT40 Tdp1-/-;hTDP1 cells + 20 nM CPT, ATP luminescence, 48 h; hit rate 12% among 420,000; also: nearly all actives have a fitted effect of over 55% in size
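Chicken DT40 Tdp1-/- cells stably complemented with human TDP1 were seeded at 400 cells/well in medium containing 20 nM camptothecin, exposed to pin-transferred compounds, and grown at 37 °C for at least 48 hr. Viability was read as ATP luminescence.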
HT1080NT lethal – kills 2HG-producing HT-1080-NT fibrosarcoma cells | hit rate 1.6% among 360,000 | Potency, µM (series often up to 46.1 µM), for the others: at the highest dose activity, negative = less viability, most hits filed as cytotoxic | HT-1080-NT fibrosarcoma viability, CellTiter-Glo ATP luminescence, 48 h;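 also: NT is the 2HG producing partner of a matched IDH1 knockdown line; 0% = DMSO-treated cells and -100% = media-only wells without cells; nearly all actives have a fitted effect of over 55% in size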
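Read-out is CellTiter-Glo luminescence after 10 minutes at room temperature, following 48 hours' compound treatment of HT-1080-NT cells (750 cells/well, RPMI, 5% FBS, 37 degrees C).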
KB-3-1 tox – kills parental KB-3-1 adenocarcinoma cells; KB-3-1 viability, CellTiter-Glo ATP luminescence, 72 h; Potency, µM (top dose mostly 46.1 µM), actives largely listed as cytotoxic; hit rate 1.4% among 400,000; also: nearly all actives have a fitted effect of over 60% in size
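Viability of parental KB-3-1 cells, measured by CellTiter-Glo luminescence, followed a 72 h incubation at 37 °C with pinned compounds in phenol-red-free DMEM containing 10% FBS.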
KB-V1 cytotox – KB-V1 MDR subline cytotoxicity. KB-V1 MDR cells viability, CellTiter-Glo, 72 h. Potency, µM (titrated, usually from 46.1 µM), most hits filed as cytotoxic. hit rate 3.4% among 400,000; also: nearly all actives have a fitted effect of over 60% in size
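Luminescent ATP read-out (CellTiter-Glo, 10 min) measures survival of drug-selected KB-V1 MDR cells after 72 h, 37 degrees C compound exposure. Medium: phenol-red-free DMEM, 10% FBS. Values from fitted concentration-response curves.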
HT1080 IDH1KD tx – kills HT-1080 cells with IDH1 knockdown | Potency, µM (doses to about 46.1 µM), inactives show top-dose activity, negative = toxicity, hits mostly cytotoxic | HT-1080 IDH1 knockdown viability, ATP luminescence, 48 h | hit rate 2% among 360,000;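 also: 0% = DMSO wells and -100% = cell-free medium wells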
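Cytotoxicity counter-line: IDH1KD HT-1080, 48 h, CellTiter-Glo. Curves classed by r2, magnitude and activity.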
An asterisk follows results filed as active; i = inactive; ? = inconclusive; . = no result given; [ ] = another dose, or the depositor's remark. Calls follow the shape of the dose curve; as a rule, active = well fitted curve in the direction sought with a large enough effect; inconclusive = small, poorly fitted or top-dose-only effect, or another doubt; inactive = no such curve, though single readings can be large; an effect the other way counts as inactive or inconclusive. Unless noted, % is scaled to controls: 0 for no effect and ±100 for the full control effect; potency is read from the fitted curve at half-maximal effect.

SMILES | TDP1 cell noCPT | TDP1 cell CPT | HT1080NT lethal | KB-3-1 tox | KB-V1 cytotox | HT1080 IDH1KD tx
S=C(N/N=C/c1ccccc1Cl)Nc1ccccc1 | ? | 16.4µM* | 14.1µM* | i | i | 3.98µM*
CCOc1ccc(NC(=O)CSc2ncc3c(n2)-c2ccccc2N(C)S3(=O)=O)cc1 | 6.4% | 0.0% | . | i | i | .
Cc1cccc(-n2c(Cc3ccccc3)nnc2SCc2ccc([N+](=O)[O-])cc2)c1 | ? | ? | -2.3% | ? | 7.31µM* | -10.5%
COc1cc2c(cc1NC(=O)C(C)N1CCN(S(=O)(=O)c3ccc(C)c(C)c3)CC1)oc1ccccc12 (stereo not drawn) | -25.3% | -7.1% | -2.8% | i | i | -1.5%
COC(=O)C(Cc1ccc(OC(=O)c2ccc(Cl)cc2)cc1)N1Cc2ccccc2C1=O (stereo not drawn) | ? | ? | -4.1% | i | i | -3.4%
CC(=O)NC(c1ccc(F)c(F)c1)c1nc(-c2cccc(C(C)C)c2)cs1 (stereo not drawn) | 23.1µM* | 16.4µM* | -27.2% | i | i | ?
O=C(c1ccc(N2CCC(NCCCn3ncc4ccccc43)CC2)cc1)N1CCOCC1 | -13.3% | 6.8%[9.04 µM] | . | . | . | .
CCC(C(=O)N1CCOCC1)n1c2ccccc2c2nc(=O)cc(C)n21 (stereo not drawn) | 1.1% | 3.7% | 4.9% | i | i | -7.5%
Cc1ccc(C)c(CN2C(=O)CSc3ccc(C(=O)NCc4ccc(F)cc4)cc32)c1 | ? | 16.4µM* | . | i | i | .
CCOC(=O)c1nn(-c2ccccc2)c2nc(-c3ccc(OC)cc3)c(C#N)c(=O)n12 | -18.0% | -23.9% | 7.1% | ? | 23.1µM* | -0.2%
CCOc1ccc2nc(SCC3CC3(Cl)Cl)[nH]c2c1 (stereo not drawn) | 18.4µM* | ? | ? | ? | ? | ?
CCn1c2ccccc2c2cc(NC(=O)COc3ccc(C)c(C)c3)ccc21 | 2.1% | -15.2% | . | i | i | .
CO[C@H]1C[C@@H]2CC[C@@H](C)[C@@](O)(O2)C(=O)C(=O)N2CCCC[C@H]2C(=O)O[C@H](C(C)C[C@H]2CC[C@@H](O)[C@H](OC)C2)CC(=O)[C@H](C)/C=C(\C)[C@@H](O)[C@@H](OC)C(=O)[C@H](C)C[C@H](C)/C=C/C=C/C=C/1C (stereo partly drawn) | ? | 0.0079µM* | . | . | . | .
CC(C)[C@H]1COCCS(=O)(=O)N1Cc1ccccc1-c1cccc(Cl)c1 | ? | ? | -1.1% | i | ? | 3.9%
Cc1cc(C)c2[nH]c(=O)c(CN(Cc3cccs3)C(=S)NCc3ccco3)cc2c1 | 10.3µM* | 13µM* | -7.9% | i | i | -11.4%
CC(=O)N/C(=C/c1ccccc1)c1ccncc1 | 11.2µM* | 7.94µM* | . | i | i | .
CC(=O)Nc1ccc(-n2nnnc2SCC(=O)N2CCN(C(=O)c3ccco3)CC2)cc1 | -17.3% | -22.2% | 3.0% | i | i | 0.1%
CCc1cccc2c(C(=O)C(NCCCOC)c3ccccc3)c[nH]c12 (stereo not drawn) | ? | ? | 16.4µM* | i | i | ?
COc1ccc(C(=O)Nc2nc(-c3nnn(-c4ccc(C(C)C)cc4)c3C)ns2)cc1 | 16.4µM* | 13µM* | . | i | ? | .
COC(=O)C[C@@H]1C=C[C@H](NC(=O)Nc2ccc(OC)cc2)[C@@H](CO)O1 | -0.2% | -1.2% | 18.2% | i | i | 23.2%
O=C(N/N=C/c1cccs1)c1ccc2ccccc2c1 | 20.6µM* | 14.6µM* | ? | 20.6µM* | ? | -14.0%
Cc1ccccc1COC(=O)c1nn(-c2ccccc2)nc1N | -17.2% | 12.9% | 4.0% | i | i | 23.1%
CCOc1ccc(NC(=O)C2CCN(c3nnnn3-c3ccccc3)CC2)cc1 | -25.3% | -4.0% | -0.1% | i | 8.2µM* | -0.5%
CC(=O)c1ccc(NC(=O)C2CCCN(C(=O)c3ccc(Cl)cc3)C2)cc1 (stereo not drawn) | 20.6µM* | 25.9µM* | -4.6% | i | i | -6.4%
